High-throughput results: PubChem BioAssay, National Center for Advancing Translational Sciences (NCATS)
B2AR arrestin ag: agonists recruiting beta-arrestin to human beta2-adrenergic receptor; P07550; HTLA Tango cells, beta-arrestin recruitment, luciferase luminescence, 18 h; Potency, µM (doses to about 46.1 µM), actives largely listed as activators; 44,000 tested, under 10 active; AID 1347077;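 further: potency means the concentration at half of the fitted maximal effect; 0% = DMSO and full agonism = EC100 isoproterenol or metaproterenol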
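First, Tango cells carrying beta2-AR and beta-arrestin fusions received compound up to 46 microM. After 18 hr at 37 degrees C, luciferase substrate was added for 15 minutes, then luminescence gave %Activity for curve fitting.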
GALK inhibitor: inhibits human galactokinase | P51570 | recombinant GALK, Kinase-Glo ATP luminescence, 1 h | Potency, µM (titrated, usually from 57.5 µM), inactives show at the top dose activity, negative = inhibition, actives largely listed as inhibitors | 44,000 tested, under 10 active | AID 1347072;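 further: plate controls were full GALK reaction for no effect and reaction lacking GALK for full effect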
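Luminescent ATP-depletion readout (Kinase-Glo Plus, 10 min) after 1 h RT reaction of 5 nM GALK, 35 uM ATP, 100 uM galactose, pH 8.0 HEPES buffer. Decreased kinase activity scored as inhibition.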
GALC G270D up: raises human GALC G270D mutant activity in cells. P54803. 145M-Twi-hGALC-G270D cells (Twitcher mouse brain line with human GALC G270D), HMU-beta-Gal fluorescence, 48 h. Potency, µM (series often up to 57.5 µM), usual class: activators. 0.1% of 45,000 active. AID 1159614; further: potency means the concentration at half of the fitted maximal effect; 0% is about no effect; nearly all actives have a fitted effect of over 65% in size
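Live 145M-Twi cells (Twitcher mouse brain-derived, GALC-null) stably expressing human GALC-G270D, with a wild-type GALC line, were compound-treated. Residual GALC activity was then read as fluorescence from 0.1 mM final HMU-β-gal at pH 5.2; higher signal means activation.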
PTAP-TSG101 blk: inhibitors of HIV-1 PTAP binding to human TSG101, validation; Fluorescence polarization, FITC-PTAP peptide/Tsg101, 20 min; Q99816; Potency, µM (top dose mostly 115 µM), most hits filed as inhibitors; 44,000 tested, under 10 active; further: potency means the concentration at half of the fitted maximal effect; 0% is about no effect
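Steps: Tsg101 binding domain (10 uM final) in HEPES pH 7.5/NaCl/Tween 20/EDTA/TCEP; add compound; add FITC-PTAP peptide (50 nM final); incubate 20 min r.t.; read polarization.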
FH mod: Identification of activators of human fumarate hydratase by quantitative high-throughput screening | Potency, µM (titrated, usually from 79.9 µM), inactives show at the top dose activity change, negative = inhibition, usual class: inhibitors | AID 1347055, 2019 | Fumarate hydratase, mitochondrial (Homo sapiens), P07954 | FH coupled MDH/diaphorase resazurin fluorescence, 15 min | 0.22% of 54,000 active; further: potency means the concentration at half of the fitted maximal effect; on the % scale 0 is the no-effect control and ±100 the full control effect; the screen sought activators but most active calls are inhibition curves; nearly all actives have a fitted effect of over 45% in size
NTMT1 inh: inhibitors of human N-terminal methyltransferase NTMT1; NTMT1 MTase-Glo SAH luminescence, purified enzyme; Potency, µM (titrated, usually from 114 µM), inactives show top-dose activity change, negative = inhibition, hits mostly inhibitors; 2.5% of 59,000 active;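 further: potency means the concentration at half of the fitted maximal effect; plate controls were DMSO vehicle for no effect and no enzyme for full effect; nearly all actives have a fitted effect of over 65% in size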
CLK4 inh: inhibits human CLK4 kinase in Kinase-Glo confirmation. Potency, µM (series often up to 76.9 µM), for inactives: at the highest dose activity, negative = inhibition, most hits filed as inhibitors. recombinant Clk4, Kinase-Glo ATP luminescence, 4.5 h. shares compounds with NTMT1 inh. 90% of 90 active
Sfp PPTase inh: inhibitors of Bacillus subtilis Sfp PPTase, optimization followup | shares compounds with NTMT1 inh | purified Sfp PPTase enzyme activity, qHTS | Potency, µM (top dose mostly 114 µM), for inactives: top-dose activity change, negative = inhibition, actives largely listed as inhibitors | 78% of 230 active
Bsub HM489 growth: B. subtilis HM489 growth inhibition | Potency, µM (titrated, usually from 114 µM), inactives show at the highest dose activity change, negative = inhibition, hits mostly inhibitors | 50% of 220 active | B. subtilis HM489 (acpS-) growth, BacTiter-Glo, 5 h | shares compounds with NTMT1 inh
Sfp PPTase gel: inhibitors of Bacillus subtilis Sfp PPTase, gel-based followup. shares compounds with NTMT1 inh. purified Sfp PPTase, gel-based product detection. Potency, µM (series often up to 250 µM), for the others: at the highest dose activity change, negative = inhibition, actives largely listed as inhibitors. 54% of 220 active
Sfp inh SAR2: inhibits B. subtilis Sfp PPTase in second SAR round; shares compounds with NTMT1 inh; purified Sfp enzyme, PPTase activity, qHTS; Potency, µM (doses to about 57.1 µM), without a hit: at the top dose activity change, negative = inhibition, usual class: inhibitors; 87% of 230 active; AID 602370
HSD17B4 inh: HSD17B4 (human) inhibition, HPGD counter-screen. shares compounds with NTMT1 inh. purified HSD17B4, estradiol/NAD+, NADH fluorescence. Potency, µM (highest dose often 57.1 µM), for the others: at the highest dose activity change, negative = inhibition, usual class: inhibitors. 10% of 230 active. AID 743187
Target sequence (P51659 whole entry, looked up): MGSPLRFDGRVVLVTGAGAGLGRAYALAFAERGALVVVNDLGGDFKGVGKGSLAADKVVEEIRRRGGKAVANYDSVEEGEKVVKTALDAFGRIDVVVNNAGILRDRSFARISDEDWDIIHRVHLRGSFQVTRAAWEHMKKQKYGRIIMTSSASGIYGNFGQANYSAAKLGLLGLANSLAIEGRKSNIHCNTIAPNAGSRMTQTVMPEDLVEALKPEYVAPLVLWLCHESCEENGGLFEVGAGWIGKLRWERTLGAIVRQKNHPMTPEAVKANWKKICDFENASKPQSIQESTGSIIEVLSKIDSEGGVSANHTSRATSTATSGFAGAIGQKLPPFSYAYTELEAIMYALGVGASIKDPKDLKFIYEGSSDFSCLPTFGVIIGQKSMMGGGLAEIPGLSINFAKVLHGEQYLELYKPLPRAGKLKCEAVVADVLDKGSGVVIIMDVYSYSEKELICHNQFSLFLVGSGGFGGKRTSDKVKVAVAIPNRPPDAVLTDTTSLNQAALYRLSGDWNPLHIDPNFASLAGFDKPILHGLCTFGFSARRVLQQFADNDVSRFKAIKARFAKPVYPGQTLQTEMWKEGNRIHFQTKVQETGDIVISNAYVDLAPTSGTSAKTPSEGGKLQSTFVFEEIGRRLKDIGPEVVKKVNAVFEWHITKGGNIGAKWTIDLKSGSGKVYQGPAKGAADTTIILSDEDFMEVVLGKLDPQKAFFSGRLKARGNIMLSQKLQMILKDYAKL
ALDH1A1 inh: counter-screen for HPGD inhibitors: human ALDH1A1 inhibition | shares compounds with NTMT1 inh | recombinant ALDH1A1, NADH fluorescence, propionaldehyde/NAD+ | Potency, µM (series often up to 57.1 µM), for the others: top-dose activity change, negative = inhibition, most hits filed as inhibitors | 93% of 230 active | AID 743195
NNMT inh: human NNMT inhibition, NTMT1 counter-screen | shares compounds with NTMT1 inh | NNMT MTase-Glo luminescence, SAH detection | 10% of 120 active | Potency, µM (top dose mostly 57.1 µM), for inactives: at the highest dose activity, negative = inhibition, most hits filed as inhibitors | AID 1645878
* = called active by the depositor; i = inactive; u = inconclusive; x = not tested or not shown; [ ] = another dose, or the depositor's remark. The entries come from a sample that favours hits as a whole. The call rests on the fitted dose curve; in most records, active means well fitted curve in the direction sought with a large enough effect; inconclusive means small, poorly fitted or top-dose-only effect, or another doubt; inactive means no such curve, though single readings can be large; an effect the other way counts as inactive or inconclusive.

SMILES	B2AR arrestin ag	GALK inhibitor	GALC G270D up	PTAP-TSG101 blk	FH mod	NTMT1 inh	NNMT inh	others
Nc1ncnc2c1nc(N)n2[C@@H]1O[C@H](CO)[C@@H](O)[C@H]1O	x	x	x	x	-1.1%	125.4%[57.5 µM]	18.6%
COc1ccc(Nc2ncnc3c2cnn3-c2cc(Cl)ccc2C)cc1OC	i	4.7%	i	i	-14.6%	u	x
NC(=O)c1cccc(-c2cc(OC(=O)NC3CCCCC3)ccc2O)c1	x	x	x	x	-11.6%	u	-18.0%
Cc1nc(CCN(C)c2ncnc3ccc(-c4ccc5c(c4)OCO5)cc23)cs1	x	x	x	x	x	u	x	CLK4 inh=0.0823µM*
Fc1ccc(-c2nc(C3CCNCC3)sc2-c2ccnc(NC3CC3)n2)cc1	x	x	x	x	-0.4%	-8.3%[57.5 µM]	x
Cc1cc(N[S+](=O)([O-])c2ccc(NC(=O)Cc3ccc(Cl)nc3)cc2)no1	x	x	x	x	x	16.2%	x
CCCCCCCCCCCCCCCC(=O)O	x	x	i	x	0.0%[53.3 µM]	6.3%[57.5 µM]	x
COc1cc(N(C)CCN(C)C)c(N)cc1Nc1nccc(-c2cn(C)c3ccccc23)n1	x	x	x	x	-6.0%	0.7%[57.5 µM]	x
Cc1cncc(NC(=S)N2CCN(c3cccc(C(F)(F)F)c3)CC2)c1	x	x	x	x	x	u	x	Sfp PPTase inh=u;Bsub HM489 growth=-13.5%;Sfp PPTase gel=u;Sfp inh SAR2=u;HSD17B4 inh=-29.8%;ALDH1A1 inh=-113.5%
CN1CCN(c2ncc3nc(-c4cn(C)c5ccccc45)c(=O)n(Cc4cccs4)c3n2)CC1	x	x	x	x	x	x	x	CLK4 inh=-9.2%
Cc1ccc(NC(=O)CN2C(=O)N/C(=C\c3cccn3-c3cccc(-c4nn[nH]n4)c3)C2=O)cc1	x	x	x	x	x	-0.5%	x
COc1ccc(C(=O)NCCc2sc(-c3ccc(F)cc3)nc2C)cc1OC	i	0.7%	i	i	-1.2%	-1.1%	x
Cc1cc(-c2ncc(CC(=O)Nc3ccc(-c4cnccn4)cn3)cc2C)ccn1	x	x	x	x	-9.6%	4.9%[57.5 µM]	u
CCN1CCN(C(=S)c2ccc(O)cc2)CC1	x	x	x	x	x	-21.0%	x	Sfp PPTase inh=18.7µM*;Bsub HM489 growth=-26.2%;Sfp PPTase gel=u;Sfp inh SAR2=18.2µM*;HSD17B4 inh=-17.9%;ALDH1A1 inh=u
N#Cc1ccc(Nc2nc(-c3ccc(O)cc3O)cs2)cc1C(F)(F)F	x	x	x	x	u	u	-28.1%
CC/C(=C(\c1ccc(O)cc1)c1ccc(OCCNC)cc1)c1ccccc1	x	x	x	x	-10.7%	22.4µM*	u
CC(C)=CCc1ccc(Oc2c(O)cc(C)cc2CO)c(C(=O)O)c1O	x	x	x	x	-1.1%[53.3 µM]	12.0%[29.8 µM]	x
Cc1oc2ncn(C)c(=O)c2c1C(=O)N1CCN(c2cccc(C(F)(F)F)c2)CC1	i	2.2%	i	i	5.0%	5.4%	x
CN1C(=O)CC[C@H]1c1cccnc1	x	x	i	x	-14.5%[53.3 µM]	-15.0%[57.5 µM]	x
O=C1CCCC2=C1C(c1[nH]ncc1Cl)N=C(Nc1ccn[nH]1)N2 (stereo unspecified)	x	x	x	x	x	10.1%	x
O=C(Nc1nc2cc(C(F)(F)F)ccc2s1)c1ccc(-c2cccc([N+](=O)[O-])c2)o1	x	x	x	x	x	10.7%	x
COc1cccc(NC(=S)N2CCN(c3ccc(C(F)(F)F)cc3[N+](=O)[O-])CC2)n1	x	x	x	x	x	u	x	Sfp PPTase inh=u;Bsub HM489 growth=u;Sfp PPTase gel=31.6µM*;Sfp inh SAR2=1.45µM*;HSD17B4 inh=-14.4%;ALDH1A1 inh=1.52µM*
O=C1NC(=O)/C(=C/c2ccc3nccnc3c2)S1	x	x	x	x	-19.1%[53.3 µM]	11.1%	x
CCCCC[C@H](O)C=C[C@H]1[C@H](O)CC(=O)[C@H]1CCCCCCC(=O)O	x	x	x	x	9.4%[53.3 µM]	-16.1%[57.5 µM]	x
